Assay [1] is described as follows: inducers of Cryptococcus neoformans cell lysis, dose response, AK release luminescence, cherry-picks (AID 687000;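 active = fitted dose curve reaches 40% lysis signal rise at or below the highest valid concentration tested for that sample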;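 note: luminescent detection of adenylate kinase leaking from lysed yeast; 0% = median neutral control signal and 100% = double that signal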).
Assay [2] is described as follows: HepG2 cell cytotoxicity, dose response, cytotoxicity control, cherry-picks, set 2 (AID 687002).
Assay [3] in a line: Cryptococcus neoformans growth inhibition, dose response, Alamar Blue, cherry-picks (AID 686998;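 active = falling signal with fitted half-maximal potency no higher than twice the top valid tested dose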).
A short description of assay [4]: HeLa cell cytotoxicity, dose response, cytotoxicity control, ATP luminescence, cherry-pick samples (AID 687004;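 active = a fitted half-maximal concentration no higher than twice the top valid tested dose, with signal falling as cells die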;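 note: 0% = neutral control median and -100% = staurosporine 10 µM control median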).

Entries with a potency or affinity are not part of this list. Records with an inconclusive call do not appear. A number with no mark means an inactive call. Calls of active or inactive are those of the source.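 Rule for the calls, unless noted: active = a dose-response fit showing signal loss, with half-maximal concentration no higher than twice the top tested dose; inconclusive = flat fit between 30% and 70% signal loss, or poor fit; inactive = the rest.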

For `C[C@@H]1CN([C@@H](C)CO)C(=O)Cc2cc(NS(=O)(=O)c3ccccc3)ccc2O[C@@H]1CN(C)Cc1ccc(Cl)c(Cl)c1`, the call in assay [1] and in assay [2] was inactive.

For the compound `CC(C)CC#Cc1ccc2c(c1)O[C@H](CN(C)C(=O)C1CCC1)[C@@H](C)CN([C@@H](C)CO)S2(=O)=O`, the compound was called inactive in assay [1] and in assay [2].

In the case of `COc1ccc(NC(=O)N(C)C[C@@H]2OCCCC[C@@H](C)Oc3ccc(NC(=O)Nc4ccc5c(c4)OCO5)cc3C(=O)N([C@@H](C)CO)C[C@H]2C)cc1`, the result in assay [3], in assay [2] and in assay [4] was inactive.

Consider `N#C[C@H]1[C@@H](c2ccc(C#CCC3CCCC3)cc2)[C@@H](CO)N1C(=O)c1ccccn1`, for which the compound was called inactive in assay [1] and in assay [2].

As to `COC(=O)C1=C(C)N(Cc2ccc(Br)cc2)C(=S)NC1c1cccc(Br)c1` (stereo not given), the compound was classed as inactive in assay [1] and in assay [2].

On to `O=C(CSc1ncnc2c1cnn2-c1ccc(F)cc1)NCC1CCCO1` (stereo not given), for which the result in assay [1], in assay [2] and in assay [4] was inactive.

In the case of `CC(C)NC(=O)N(C)C[C@H]1OCCCC[C@H](C)Oc2ccc(NC(=O)c3ccccc3)cc2C(=O)N([C@@H](C)CO)C[C@@H]1C`, the compound was classed as inactive in assay [3], in assay [2] and in assay [4].

For the compound `O=C(CN(c1ccccc1)S(=O)(=O)c1ccc(F)cc1)N1CCCCCC1`, the call in assay [1], in assay [2] and in assay [4] was inactive.

`CC(C)NC(=O)Nc1ccc2c(c1)C(=O)N([C@@H](C)CO)C[C@@H](C)[C@@H](CN(C)C(=O)NC(C)C)OCCCC[C@@H](C)O2`: the compound was classed as inactive in assay [3], in assay [2] and in assay [4].

As for `C[C@@H]1CN([C@H](C)CO)S(=O)(=O)c2ccc(-c3ccccc3)cc2O[C@H]1CN(C)C(=O)C1CCCCC1`, the outcome in assay [1] and in assay [2] was inactive.

As to `COc1cccc(S(=O)(=O)Nc2ccc3c(c2)OC[C@@H](C)NC[C@H](C)[C@@H](OC)CN(C)C3=O)c1`, the outcome in assay [1], in assay [2] and in assay [4] was inactive.

For `Cc1noc(C)c1S(=O)(=O)Nc1ccc2c(c1)CC(=O)N([C@H](C)CO)C[C@H](C)[C@H](CN(C)S(=O)(=O)c1cccs1)O2`, the compound was classed as inactive in assay [3], in assay [2] and in assay [4].

Regarding `O=C(NC[C@H]1[C@H](c2ccccc2)[C@H](CO)N1C(=O)Cc1cccnc1)C1CCC1`, the outcome in assay [1], in assay [2] and in assay [4] was inactive.

Take `CC(NC1CCCC1)C(=O)Nc1ccccc1-c1ccccc1` (stereo not given): the result in assay [1], in assay [2] and in assay [4] was inactive.

Turning to `CN1c2ccc(-c3ccc(F)cc3)cc2[C@@H]2[C@@H](CCN2C(=O)C2CCOCC2)[C@@H]1CO`, the outcome in assay [1], in assay [2] and in assay [4] was inactive.

On to `C[C@@H]1CN([C@H](C)CO)C(=O)c2cccc(NC(=O)c3ccncc3)c2O[C@H]1CN(C)C(=O)Nc1ccc(C(F)(F)F)cc1`, for which the call in assay [1], in assay [2] and in assay [4] was inactive.

Regarding `CCNC(=O)CN(c1ccccc1)S(=O)(=O)c1ccc(Cl)cc1`, the outcome in assay [1], in assay [2] and in assay [4] was inactive.

For the compound `O=C(C[C@H]1CC[C@H]2[C@@H](COC[C@H](O)CN2C(=O)Nc2ccc3c(c2)OCO3)O1)N1CCN(c2ccccc2)CC1`, the compound was classed as inactive in assay [1], in assay [2] and in assay [4].

In the case of `C[C@@H]1CN([C@H](C)CO)C(=O)c2cc(NS(=O)(=O)c3cn(C)cn3)ccc2O[C@@H](C)CCCCO[C@H]1CN(C)C`, the compound was called inactive in assay [1], in assay [2] and in assay [4].

Regarding `Cc1ccc(CSc2ncnc3c2cnn3-c2ccccc2)cc1`, the call in assay [1], in assay [2] and in assay [4] was inactive.

As for `CCN(CC)CC(=O)N(CC(=O)Nc1c(C)cc(C)cc1C)C1CCCCC1`, the compound was called inactive in assay [1], in assay [2] and in assay [4].

In the case of `COc1cc(C(=O)NC(=S)Nc2ccccc2N2CCOCC2)cc(OC)c1OC`, the compound was called inactive in assay [1], in assay [2] and in assay [4].

For the compound `CCc1ccccc1NC(=O)C1NC(=O)CC1c1ccccc1` (stereo not given), the result in assay [1], in assay [2] and in assay [4] was inactive.

On to `O=C(c1cccc(F)c1)N1C[C@H]2[C@@H](c3ccccc31)[C@@H](CO)N2Cc1cocn1`, for which the call in assay [1], in assay [2] and in assay [4] was inactive.

Turning to `CNC[C@H]1Oc2ncc(C#CCC(C)C)cc2C(=O)N([C@H](C)CO)C[C@H]1C`, the compound was called inactive in assay [1], in assay [2] and in assay [4].

For `O=C(C[C@H]1CC[C@H]2[C@@H](COC[C@H](O)CN2Cc2cc(F)cc(F)c2)O1)Nc1nccs1`, the outcome in assay [1], in assay [2] and in assay [4] was inactive.

On to `Cc1ccc(S(=O)(=O)N2CC[C@@H]3[C@H](CO)Nc4ccc(-c5ccccc5F)cc4[C@@H]32)cc1`, for which the call in assay [1], in assay [2] and in assay [4] was inactive.

For the compound `Cc1ccc(C)c(NC(=O)C2(C)CCN2C(=O)C(C)C)c1` (stereo not given), the compound was called inactive in assay [1], in assay [2] and in assay [4].

As to `Cc1ccc(N(C(=O)C2CCC(=O)N2)C2(C(=O)NC3CCCC3)CCCCC2)cc1` (stereo not given), the result in assay [1], in assay [2] and in assay [4] was inactive.

On to `Cc1cc(C)c(NC(=O)CN2CCCCCC2)c(C)c1`, for which the call in assay [1], in assay [2] and in assay [4] was inactive.

For the compound `CCc1ccc(NC(=O)[C@H](C)NC(=O)C2CCN(C(=O)[C@@H](N)CC(C)C)CC2)cc1`, the compound was called inactive in assay [1], in assay [2] and in assay [4].

With `CC(NC(=O)COc1ccccc1C(C)(C)C)c1ccccc1` (stereo not given), the outcome in assay [1], in assay [2] and in assay [4] was inactive.

With `COc1cccc(CNC(=O)COc2ccc(C(=O)c3ccccc3)cc2)c1`, the compound was classed as inactive in assay [1], in assay [2] and in assay [4].

Take `CNC(=O)CN(c1ccccc1)S(=O)(=O)c1ccc(F)cc1`: the outcome in assay [1], in assay [2] and in assay [4] was inactive.

In the case of `O=C(C[C@H]1CC[C@@H]2[C@H](COC[C@H](O)CN2CC2CCOCC2)O1)NCc1ccc(Cl)cc1`, the result in assay [1], in assay [2] and in assay [4] was inactive.

Turning to `Cc1cccc(C)c1NC(=S)NN(Cc1ccccc1)c1ccccc1`, the result in assay [1], in assay [2] and in assay [4] was inactive.

Turning to `C#CCN(C(=O)c1ccc(OC2CCN(C(=O)CCOC)CC2)cc1)C1CCCCC1`, the result in assay [1], in assay [2] and in assay [4] was inactive.

Consider `CC(C)c1ccc(OCC(=O)NC(C)c2ccccc2)cc1` (stereo not given), for which the outcome in assay [1], in assay [2] and in assay [4] was inactive.

With `CC(C)COc1ccc(CNC(=S)NCc2ccccc2)cc1`, the result in assay [1], in assay [2] and in assay [4] was inactive.

Regarding `CCCC(=O)N1CCC1(C)C(=O)Nc1cc(C)ccc1C` (stereo not given), the result in assay [1], in assay [2] and in assay [4] was inactive.

Take `Cc1cccc(OCC(=O)NCc2ccccc2)c1`: the outcome in assay [1], in assay [2] and in assay [4] was inactive.

On to `Cc1ccc(C(=O)n2nnc3ccccc32)cc1[N+](=O)[O-]`, for which the compound was classed as inactive in assay [1], in assay [2] and in assay [4].

With `Cc1ccc(S(=O)(=O)N(C)C[C@H]2Oc3c(cccc3N(C)C)C(=O)N([C@@H](C)CO)C[C@H]2C)cc1`, the result in assay [1], in assay [2] and in assay [4] was inactive.

`COc1cccc(NC(=O)CN2CCN(S(=O)(=O)c3ccc(C(C)C)cc3)CC2)c1`: the call in assay [1], in assay [2] and in assay [4] was inactive.

For the compound `O=C1CCC(C(=O)Nc2ccc([N+](=O)[O-])cc2)N1` (stereo not given), the outcome in assay [1], in assay [2] and in assay [4] was inactive.

With `CNC[C@H]1Oc2cc(Br)ccc2S(=O)(=O)N([C@H](C)CO)C[C@H]1C`, the call in assay [1], in assay [2] and in assay [4] was inactive.

Consider `CC(C)Oc1cccc(C(=O)NC(=S)Nc2ccccc2N2CCOCC2)c1`, for which the outcome in assay [1], in assay [2] and in assay [4] was inactive.

On to `CC(=O)N[C@H]1CC[C@@H](CCNC(=O)C2CCC2)O[C@H]1CO`, for which the result in assay [1], in assay [2] and in assay [4] was inactive.

With `C[C@H]1CN([C@@H](C)CO)C(=O)Cc2cc(NS(=O)(=O)c3cn(C)cn3)ccc2O[C@@H]1CN(C)Cc1ccc(Oc2ccccc2)cc1`, the call in assay [1], in assay [2] and in assay [4] was inactive.

With `Cc1ccc(-n2ncc3c(SCC(=O)NNC(=O)C(C)C)ncnc32)cc1`, the compound was classed as inactive in assay [1], in assay [2] and in assay [4].

For the compound `C[C@@H]1CN([C@H](C)CO)C(=O)Cc2cc(NC(=O)CCCCCC(=O)Nc3ccccc3N)ccc2O[C@H]1CN(C)C(=O)Nc1ccccc1`, the outcome in assay [1], in assay [2] and in assay [4] was inactive.

Take `CC(C)NC(=O)N(C)C[C@H]1Oc2c(NS(=O)(=O)c3ccc(Cl)cc3)cccc2C(=O)N([C@@H](C)CO)C[C@@H]1C`: the compound was called inactive in assay [1], in assay [2] and in assay [4].

As for `CC(=O)c1ccc(OCC(=O)NCc2ccc(F)cc2)cc1`, the call in assay [1], in assay [2] and in assay [4] was inactive.

For `CC(=O)N1[C@H](CO)[C@H](c2ccc(-c3ccccc3)cc2)[C@@H]1CNC(=O)C1CC1`, the compound was classed as inactive in assay [1], in assay [2] and in assay [4].

For `CO[C@H]1CC[C@@H]2CCOc3c(C#N)cccc3C(=O)N(C)C[C@@H](OC)[C@@H](C)C(=O)N(C)C[C@@H]1O2`, the compound was classed as inactive in assay [1], in assay [2] and in assay [4].

Consider `COC(=O)C1=C(C)N(Cc2ccc(Cl)cc2)C(=S)NC1c1cccc(OC)c1` (stereo not given), for which the call in assay [1], in assay [2] and in assay [4] was inactive.

As to `CC(C)NC(=O)N(C)C[C@@H]1Oc2c(NC(=O)C3CCCCC3)cccc2C(=O)N([C@@H](C)CO)C[C@@H]1C`, the call in assay [1] and in assay [4] was inactive. Further, the activity change, negative = cytotoxicity in assay [2] is 11.5% [at 6 µM].

Turning to `Cc1cccc(C)c1NC(=O)C1CCCCN1C` (stereo not given), the compound was classed as inactive in assay [1], in assay [2] and in assay [4].

Regarding `COc1ccc(CN(C)C[C@@H]2OCCCC[C@@H](C)Oc3ccc(NC(=O)c4ccccc4)cc3C(=O)N([C@H](C)CO)C[C@@H]2C)cc1`, the result in assay [1], in assay [2] and in assay [4] was inactive.

As for `CNC[C@@H]1Oc2c(NS(=O)(=O)c3ccc(Cl)cc3)cccc2C(=O)N([C@H](C)CO)C[C@H]1C`, the compound was called inactive in assay [1], in assay [2] and in assay [4].
